Assay results as given in the supplement of paper PMC4723716.
± gives the uncertainty stated by the source. The full ranking holds about 9,900 compounds; the median of “viability index relative to DMSO control” is about 1, and the lowest 2% start at about 0.85. Only a selection was taken, and the lowest values are over-represented in it overall.

tested on: Plasmodium falciparum NF54 stage V gametocytes; assay: viability index relative to DMSO control (fraction); higher = less gametocyte killing; settings: 2.5 µM, library set: Broad Institute DOS, incubation time: 72 h
Description: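 Broad DOS informer set and blood-stage-active DOS compounds screened in duplicate at 2.5 µM against P. falciparum NF54 stage V gametocytes with the serum-free one-step SaLSSA (1536-well): 72 h at 37 °C under low oxygen, then saponin lysis and MitoTracker Red CMXRos staining, with high-content imaging. Viability index = viable-object count divided by the plate mean of DMSO wells (0 = killed, about 1 = inactive).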

Row | SMILES | viability index
1 | O=C(Cc1ccncc1)N1CCCCN2[C@@H](CO)[C@H](c3ccc(C#Cc4ccccc4F)cc3)[C@@H]2C1 | 0.84 ± 0.22
2 | COc1cccc(-c2ccc([C@H]3[C@@H](CO)N4CCCCN(C(=O)Cc5ccncc5)C[C@H]34)cc2)c1 | 1.06 ± 0.046
3 | C[C@@H]1CN([C@@H](C)CO)C(=O)CCCn2cc(nn2)CO[C@@H]1CN(C)C(=O)Oc1ccc2ccccc2c1 | 1.05 ± 0.019
4 | O=C(Cc1ccncc1)N1CCCCN2[C@@H](CO)[C@@H](c3ccc(C#Cc4ccccc4F)cc3)[C@@H]2C1 | 0.964 ± 0.047
5 | O=C1CNC[C@@H]2[C@H](c3ccc(Br)cc3)[C@H](CO)N12 | 0.992 ± 0.074
6 | C/C=C/c1ccc([C@@H]2[C@@H]3CN(C(=O)C4CCOCC4)C[C@H]2N3)cc1 | 1.06 ± 0.011
7 | O=C(Cc1ccncc1)N1CCCCN2[C@H](CO)[C@@H](c3ccc(C#Cc4ccccc4F)cc3)[C@@H]2C1 | 0.9619 ± 0.0014
8 | O=C1CNC[C@H]2[C@@H](c3ccc(Br)cc3)[C@H](CO)N12 | 0.837 ± 0.14
9 | O=C(O)C[C@@H]1CC[C@H]2NC[C@@H](O)COC[C@@H]2O1 | 1.13 ± 0.034
10 | O=C1CNC[C@H]2[C@H](c3ccc(Br)cc3)[C@H](CO)N12 | 1.05 ± 0.023
